Inconclusive results are not listed. Calls of active or inactive are those of the source. The calls were made as follows: active = hit-call score of the fitted dose curve at least 0.9, where 1 is the maximum; inconclusive = response in the unintended direction; inactive = score below 0.9.
Experiment: TOX21_TR_RXR_BLA_Antagonist_Followup_viability: Viability Assessment in the Tox21 Thyroid Hormone Receptor beta Retinoid X Receptor alpha (RXRa) Antagonism Beta-lactamase (BLA) Follow-Up Assay (AID 2283979)
Text: GeneBLAzer RXRa-UAS-bla HEK293T assay (RXRa-bla) (ThermoFisherScientific Catalog No. K1697) was run in qHTS 1536 well format as a secondary assay for specificity of response in the TOX21_TR_GH3_LUC_Agonist assay.TOX21_TR_RXR_BLA_Antagonist_Followup_viability is a component of the TOX21_TR_RXR_BLA_Antagonist_Followup assay. This component measures cell viability using the CellTiter-Glo Luciferase-coupled ATP quantitation.The assay component endpoint TOX21_TR_RXR_BLA_Antagonist_Followup_viability was analyzed with bidirectional fitting relation to DMSO as the negative control and baseline of activity. Using a type of viability reporter, loss-of-signal activity can be used to understand changes in viability. To generalize the intended target to other relatable targets, this assay endpoint is annotated to cell cycle, where the subfamily is cytotoxicity.
Cell Media Required: Growth (90% DMEM/F-12, 10% Fetal Bovine Calf Serum, 100U/ml Penicillin, 100 ug/ml Streptomycin), Assay (10ng/mL sodium selenite, 10 ug/mL humanapo-transferrin, 10 uM ethanolamine, 10 ug/mL insulin, 500 ug/mL bovine serum albumin (BSA))Assay Protocol: RXRa-bla cells were seeded at 2,500/well in 6 uL of the assay medium containing phenol red-free DMEM with 2% charcoal-stripped FBS in 1,536-well black-wall/clear-bottom plates (Greiner Bio-One North America) usinga Multidrop Combi dispenser. After5-h incubation at 37C/5% CO2 for cell attachment, 23 nL of follow-up compounds dissolved in DMSO, 11 concentrations in triplicate, and the positive control (9-cis retinoic acid) were transferred to the assay plates using a Pintool station. The assay plates were incubated at 37C/5% CO2 for 16h. One microliter of LiveBLAzer FRET-B/GCCF4-AM substrate (Life Technologies) was added to each well using an FRD. After 2-h incubation at room temperature, the fluorescence intensity was measured using an Envision plate reader (Perkin Elmer). Data were expressed as the ratio of 460:530 nm.

| SMILES | outcome | AC50 |
| --- | --- | --- |
| CC(C)n1c(/C=C/[C@@H](O)C[C@@H](O)CC(=O)O)c(-c2ccc(F)cc2)c2ccccc21 | inactive | – |
| CCCCCOc1ccc(C2SC(=O)NC2=O)cc1OCC (stereo not given) | inactive | – |
| CC(C(=O)O)c1ccc(N2Cc3ccccc3C2=O)cc1 (stereo not given) | inactive | – |
| CC[C@@]1(O)C[C@@H]2CN(CCc3c([nH]c4ccccc34)[C@@](C(=O)OC)(c3cc4c(cc3OC)N(C)[C@H]3[C@@](O)(C(=O)OC)[C@H](OC(C)=O)[C@]5(CC)C=CCN6CC[C@]43[C@@H]65)C2)C1 | inactive | – |
| C[n+]1c2cc(N)ccc2cc2ccc(N)cc21 (tested in a mixture with another compound) | – | 16.5 µM (active) |
| Oc1ccc(OCc2ccccc2)cc1 | inactive | – |
| O=c1[nH]c(=O)n([C@H]2C[C@H](O)[C@@H](CO)O2)cc1F | inactive | – |
| CC(=O)Nc1ccn(C2COC(COC(=O)c3ccccc3)O2)c(=O)n1 (stereo not given) | inactive | – |
| CCCCCCNC(=O)n1cc(F)c(=O)[nH]c1=O | inactive | – |
| CO[C@H](C(=O)[C@@H](O)[C@@H](C)O)C1Cc2cc3cc(O[C@H]4C[C@@H](O[C@H]5C[C@@H](O)[C@H](O)[C@@H](C)O5)[C@@H](O)[C@@H](C)O4)c(C)c(O)c3c(O)c2C(=O)[C@H]1O[C@H]1C[C@@H](O[C@H]2C[C@@H](O[C@H]3C[C@](C)(O)[C@H](O)[C@@H](C)O3)[C@H](O)[C@@H](C)O2)[C@H](O)[C@@H](C)O1 (stereo not given in full) | – | 1.35 µM (active) |
| CO[C@H]1C[C@@H]2CC[C@@H](C)[C@@](O)(O2)C(=O)C(=O)N2CCCC[C@H]2C(=O)O[C@H]([C@H](C)C[C@@H]2CC[C@@H](OCCO)[C@H](OC)C2)CC(=O)[C@H](C)/C=C(\C)[C@@H](O)[C@@H](OC)C(=O)[C@H](C)C[C@H](C)\C=C/C=C/C=C/1C | inactive | – |
| Cc1cc(Nc2ccccc2C(=O)O)ccc1Cl | inactive | – |
| Nc1c2ccccc2nc2ccccc12 | – | 10.6 µM (active) |
| NC(N)=NCc1cccc(I)c1 | inactive | – |
| CCCC(=O)O[C@]1(C(=O)CCl)[C@@H](C)C[C@H]2[C@@H]3CCC4=CC(=O)C=C[C@]4(C)[C@@]3(F)C(=O)C[C@@]21C | inactive | – |
| Cc1c(Nc2ncccc2C(=O)O)cccc1C(F)(F)F | inactive | – |
| COc1ccc(/C=C/C(=O)Nc2ccccc2C(=O)O)cc1OC | inactive | – |
| CC(C)=CCC1=C(O)c2ccccc2C(=O)C1=O | inactive | – |
| CO[C@H]1C[C@@H]2CC[C@@H](C)[C@@](O)(O2)C(=O)C(=O)N2CCCC[C@H]2C(=O)O[C@H]([C@H](C)C[C@@H]2CC[C@@H](O)[C@H](OC)C2)CC(=O)[C@H](C)/C=C(\C)[C@@H](O)[C@@H](OC)C(=O)[C@H](C)C[C@H](C)\C=C/C=C/C=C/1C | inactive | – |
| O=[Se](O)O | – | 5.16 µM (active) |

| SMILES | outcome | AC50 |
| --- | --- | --- |
| COC(=O)Nc1nc2ccc(Sc3ccccc3)cc2[nH]1 | inactive | – |
| Oc1c(I)cc(I)c2cccnc12 | inactive | – |
| CC1(C)N=C(N)N=C(N)N1c1ccc(Cl)cc1 | inactive | – |
| CCCOc1ccc2nc(NC(=O)OC)sc2c1 | inactive | – |
| Brc1cc(Oc2cc(Br)c(Br)c(Br)c2Br)c(Br)c(Br)c1Br | inactive | – |
| C#CCC(Cc1cnc2nc(N)nc(N)c2n1)c1ccc(C(=O)N[C@@H](CCC(=O)O)C(=O)O)cc1 (stereo not given in full) | – | 0.542 µM (active) |
| Cc1oc(C)c(C(=O)Nc2ccccc2)c1C | inactive | – |
| CC(C)N=C(N)/N=C(\N)Nc1ccc(Cl)cc1 | inactive | – |
| CCc1cc(Cl)c(OC)c(C(=O)NC[C@@H]2CCCN2CC)c1O | inactive | – |
| Nc1ccc2cc3ccc(N)cc3nc2c1 | inactive | – |
| CC(=O)[C@H]1CC[C@H]2[C@@H]3C=CC4=CC(=O)CC[C@@]4(C)[C@@H]3CC[C@]12C | inactive | – |
| CC1(C)S[C@@H]2[C@H](NC(=O)C(N)c3ccccc3)C(=O)N2[C@H]1C(=O)OC1OC(=O)c2ccccc21 (stereo not given in full) | inactive | – |
| O=C(CCCCCCC(=O)Nc1ccccc1)NO | inactive | – |
| COc1cc([C@@H]2c3cc4c(cc3[C@H](O)[C@H]3COC(=O)[C@H]23)OCO4)cc(OC)c1OC | inactive | – |
| C[C@@H]1C[C@H]2[C@@H]3CCC4=CC(=O)C=C[C@]4(C)[C@@]3(Cl)[C@@H](O)C[C@]2(C)[C@@]1(OC(=O)c1ccco1)C(=O)CCl | inactive | – |
| CCC[C@@]1(CCc2ccccc2)CC(O)=C([C@H](CC)c2cccc(NS(=O)(=O)c3ccc(C(F)(F)F)cn3)c2)C(=O)O1 | inactive | – |
| COc1ccc2nc(NC(=O)Nc3ccccc3)sc2c1 | inactive | – |
| O=C(O)c1cccc(-c2noc(-c3ccccc3F)n2)c1 | inactive | – |
| Cc1nc2ccccc2n1Cc1ccc(Cl)cc1 | inactive | – |
| O=C1C(=O)c2ncccc2-c2cccnc21 | inactive | – |

From PubChem BioAssay (EPA / NIEHS)
